High-throughput results as filed in PubChem.
ERK AVP inh = inhibitors of vasopressin-stimulated ERK signaling pathway | HEK293-V1b, vasopressin-stimulated pERK AlphaScreen | Potency, µM (titrated, usually from 57.5 µM), inactives show at the top dose activity, negative = inhibition, actives largely listed as inhibitors | 72,000 compounds, 0.99% hits; further: potency means the concentration at half of the fitted maximal effect; on the % scale 0 is the no-effect control and ±100 the full control effect; nearly all actives have a fitted effect of over 55% in size
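qHTS, compounds titrated on V1b-expressing HEK293 cells. Preincubation 30 min at 37C, vasopressin 25 nM for 5 min, lysis 10 min, bead incubation 5 hr at room temperature.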
BRCT inh red = disrupts BRCA1 BRCT binding to phosphoprotein, red fluorophore readout | Potency, µM (top dose mostly 76.9 µM), for the others: at the highest dose activity change, negative = inhibition, most hits filed as inhibitors | P38398 | BRCT-phosphopeptide binding, red fluorescence polarization | 75,000 compounds, 0.03% hits; further: on the % scale 0 is the no-effect control and ±100 the full control effect
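Fluorescence polarization: 100 nM His-tagged BRCA1 BRCT with 100 nM TAMRA-labelled phospho-BACH1 decapeptide, phosphate buffer pH 7.3 with 150 mM NaCl, DTT, 0.01% Tween 20; 12 min RT. Binding inhibition seen as FP decrease.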
YjeE inh = displaces an ADP probe from E. coli YjeE (TsaE). 71,000 compounds, 0.05% hits. Potency, µM. purified YjeE enzyme, qHTS inhibition assay. P0AF67
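Fluorescence polarization of a BODIPY Texas Red–ADP probe (2 uM) bound to purified YjeE (10 uM) was read after 15 min room-temperature incubation with compounds. Loss of polarization marks inhibitors; ADP serves as titrated control.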
BRCT PPI green = blocks human BRCA1 BRCT binding to phosphopeptide, green readout | P38398 | 75,000 compounds, 0.05% hits | Potency, µM (series often up to 76.9 µM), without a hit: at the top dose activity change, negative = inhibition, most hits filed as inhibitors | BRCA1 BRCT-phosphopeptide binding, green fluorescence polarization;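 further: potency means the concentration at half of the fitted maximal effect; plate controls were peptide without protein for full effect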
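Compounds were incubated for 12 min at room temperature with a complex of 100 nM fluorescein-tagged pBACH1 decapeptide and 250 nM His-tagged BRCT protein. Buffer was phosphate pH 7.3 with EDTA, DTT and Tween 20. Disruption of binding lowers the polarization signal.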
Pol III holo inh = DNA polymerase III holoenzyme inhibition; reconstituted DNA polymerase III holoenzyme replication, biochemical; Potency, µM (top dose mostly 57.1 µM), for the others: at the highest dose activity change, negative = inhibition; 71,000 compounds, 0.25% hits; further: potency means the concentration at half of the fitted maximal effect; on the % scale 0 is the no-effect control and ±100 the full control effect
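Reconstituted *E. coli* holoenzyme (0.35 nM Pol III, 1 nM beta, 154 nM SSB, 2 nM primase) was preincubated with compound for 15 min at RT. Synthesis on 1.4 nM ssM13Gori ran 35 min, then was stopped with PicoGreen/EDTA and read as dsDNA fluorescence.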
* = called active by the depositor; i = inactive; ? = inconclusive; / = no result shown; ! = a repeat was not active; [ ] = dose if it differs, or a comment. The list is not random: actives were taken first. Their share in the collection is about 1.2%. The call rests on the fitted dose curve; in most records, active means well fitted curve in the direction sought with a large enough effect; inconclusive means small, poorly fitted or top-dose-only effect, or another doubt; inactive means no such curve, though single readings can be large; an effect the other way counts as inactive or inconclusive.

SMILES	ERK AVP inh	BRCT inh red	YjeE inh	BRCT PPI green	Pol III holo inh
N#CC(=C(/N)Sc1ccccc1N)/C(C#N)=C(/N)Sc1ccccc1N	0.199µM*	-0.1%	i	0.7%	0.8%
COC(=O)CSc1nsc(SCC(=O)OC)c1C#N	15.8µM*	-4.8%	i	1.8%	2.4%
COc1cccc(-n2c(C)c(C(C)=O)c(C(C)=O)c2C)c1	-9.7%	-0.6%	i	0.8%	-3.5%
O=C(c1cccs1)c1no[n+]([O-])c1C(=O)c1cccs1	5.01µM*	-0.7%	i	-1.4%	-6.5%
CCN(CC)S(=O)(=O)c1cc(C(=O)OCC(=O)c2ccc3c(c2)NC(=O)CO3)ccc1F	31.6µM*	-1.3%	i	1.5%	-1.8%
CN(C)S(=O)(=O)c1ccc2c(c1)c(=O)c(C(=O)NCCCN1CCCCCC1)cn2C	15.8µM*	-2.2%	i	10.4%	-14.9%
Cn1c(-c2nc(-c3ccccc3)cs2)nc2ccccc21	-4.7%	-3.7%	/	39.8µM*	/
CCn1c(N2CCN(S(=O)(=O)c3ccccc3C(F)(F)F)CC2)nc2ccccc21	31.6µM*	-1.0%	i	-2.2%	-3.6%
COc1ccc2nc3c(cc2c1)Cc1ccccc1-3	31.6µM*	-1.0%	i	-2.0%	-13.1%
CCn1c(N2CCN(C(=O)C34CC5CC(CC(C5)C3)C4)CC2)nc2ccccc21	-22.3%	0.5%	i	-1.2%	-2.4%
COc1ccc(Cc2nnc(-c3cccc(C)c3)o2)cc1OC	-18.2%	-1.0%	i	0.2%	-1.0%
COc1ccc(OC)c(C2OCCC=CC2C)c1 (configuration not stated)	8.4%[11.5 µM]	-0.4%[15.4 µM]	/	2.2%[15.4 µM]	/
O[C@@H]1[C@@H]2c3cc4c(cc3CN3CCC(=C[C@@H]1O)[C@H]23)OCO4	?	0.0%[34.4 µM]	i	0.2%[34.4 µM]	-0.4%[25.6 µM]
Cc1ccc2c(c1)N[C@H](c1ccc(C(=O)O)cc1)c1cccn1-2	24.0%[11.5 µM]	-0.7%[15.4 µM]	i	0.5%[15.4 µM]	-14.3%[11.4 µM]
O=c1cc(-c2ccccc2)oc2cc(O[C@H]3O[C@H](CO)[C@@H](O)[C@H](O)[C@@H]3O)c(O)c(O)c12	/	/	i	/	-9.3%
Oc1ccccc1-c1nc(NCC2CCCO2)c2ccccc2n1 (configuration not stated)	31.6µM*	0.9%	i	1.1%	3.9%
COC(=O)[C@@H]1C[C@H]1[C@@H](NC(=O)OCc1ccccc1)c1ccccc1	/	/	i	/	-11.7%
Cn1cccc1Cc1nnc(SCC(=O)Nc2nccs2)n1CCc1ccccc1	15.8µM*	-3.9%	i	6.6%	-1.7%
Oc1cccc(O)c1O	3.1%	-2.0%	i	8.8%	7.94µM*
O=C(CSc1nnc(COc2ccccc2Cl)o1)NC(=O)NC1CCCC1	20µM*	-3.1%	i	-2.0%	-3.1%
CCOC(=O)c1c2c(n3ccccc13)C(=O)c1ccccc1C2=O	?	-3.6%[15.4 µM]	i	13.6%[15.4 µM]	-13.3%[11.4 µM]
COc1ccc(CC(=O)Nc2cccc(-c3nnc(-c4ccccc4)o3)c2)cc1OC	5.01µM*	-1.4%	i	-0.1%	-0.4%
COc1ccc(NC(=O)c2cc(-c3cc(C)ccc3O)n[nH]2)cc1Cl	-2.6%	0.0%	i	-1.6%	0.1%
O=C1NC(=O)c2cc(Nc3ccccc3)c(Nc3ccccc3)cc21	31.6µM*	-1.2%	/	7.3%	/
C=CCn1c(N2CCCCCC2)nc2c1c(=O)[nH]c(=O)n2C	17.6%	-1.4%	i	-4.0%	-1.4%
SMILES	ERK AVP inh	BRCT inh red	YjeE inh	BRCT PPI green	Pol III holo inh
Cc1nc(NCc2ccco2)c2oc3ccccc3c2n1	25.1µM*	-4.5%	i	3.0%	-3.1%
COC(=O)Nc1nc2c(C)cccc2s1	-5.6%	-0.2%	i	1.6%	1.3%
BrC/C=C/CBr	-3.2%	0.3%	i	1.2%	1.0%
COc1ccccc1N1CCN(C(=O)c2ccc3nc(-c4ccco4)c(-c4ccco4)nc3c2)CC1	15.8µM*	-5.2%	i	-3.1%	-4.6%
O=C(O)c1cc(S(=O)(=O)Nc2cccc(Cl)c2)ccc1O	/	0.7%	/	0.9%	/
CC(=O)CCc1oc2ccc(NC(C)=O)cc2c1-c1ccc(C)o1	31.6µM*	-2.1%	i	-1.8%	-4.9%
COc1c(O)cccc1O	5.1%	-1.8%	/	-2.0%[3.08 µM]	/
COc1ccc(CC(=O)Nc2ccc(-c3nnc(-c4ccccc4)o3)cc2)cc1OC	0.7%	1.0%	i	-2.2%	-6.8%
CN(Cc1ccccc1)c1nc2c(c(=O)[nH]c(=O)n2C)n1CCCc1ccccc1	35.5%	-4.0%	i	-1.4%	-2.2%
C[C@H]1CN(S(=O)(=O)c2cccc3cnccc23)CCN1	11.3%	-1.5%	i	-1.7%	-7.4%
CC(=O)O[C@H]1C[C@H]2CC[C@@H]3[C@@H](CC[C@]4(C)[C@H](OC(C)=O)[C@H]([N+]5(C)CCCCC5)C[C@@H]34)[C@]2(C)C[C@H]1[N+]1(C)CCCCC1	-10.6%[25.7 µM]	-3.0%[34.4 µM]	i	-0.7%[34.4 µM]	-2.5%[25.6 µM]
Cc1nc(N2CCOCC2)c2nc(-c3ccccc3)n(CCN3CCOCC3)c2n1	-8.4%	-2.1%	i	-3.6%	-5.7%
Cc1cccc2sc(NC(=O)Cn3cccc3)nc12	25.1µM*	-1.5%	i	4.0%	-3.5%
CN(Cc1ccccc1)c1nc2c(c(=O)[nH]c(=O)n2C)n1Cc1ccccc1Cl	15.8µM*	-1.5%	i	-3.3%	-6.9%
CN1[C@@H]2CC(OC(=O)[C@@H](CO)c3ccccc3)C[C@H]1[C@H]1O[C@H]12 (some centres not stated)	5.3%	2.1%	i	-1.2%	-3.3%
N[C@H](C(=O)O)[C@@H](O)c1cnc[nH]1	-1.7%[11.5 µM]	-1.8%[15.4 µM]	i	-0.3%[15.4 µM]	-5.0%[11.4 µM]
COc1ccc(S(=O)(=O)Nc2cc(Cl)ccc2OC)cc1	-0.8%	-0.2%	i	0.6%	-0.2%[11.4 µM]
O=C1C(SCCO)=C(SCCO)C(=O)c2ccccc21	15.8µM*	-3.5%	i	2.0%	31.6µM*!
CC1(C)O[C@@H]2O[C@H]([C@@H]3COC(C)(C)O3)[C@H](N)[C@H]2O1	-13.6%[11.5 µM]	-0.4%[15.4 µM]	i	-0.1%[15.4 µM]	-9.4%[11.4 µM]
CC(=O)c1ccc(N2CCN(C(=O)COc3ccc(F)cc3)CC2)c(F)c1	-25.4%	-0.1%	i	-2.4%	-0.8%
O=C1CCN2C=Nc3cccc4ccc1c2c34	10.7%	0.1%	i	15.8µM*	119.2%
CCOc1cccc(-c2cc(C(=O)N/N=C/c3cccc(OC)c3O)[nH]n2)c1	/	0.5%	/	-0.2%	/
